# GluA2 TARP mod: GluA2-stargazin AMPA receptor complex modulation; HEK293 GluA2+stargazin, membrane potential dye (FDSS), glutamate EC50; hits were called plate by plate, in both directions; AID 1259245; calls only at 30 µM; 40,000 compounds, 3.5% hits; O88602+P19491;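 active = any of four per-well response measures lying three or more SD from its plate-wide compound average, in either direction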
# GIRK2 activator: Activators of human GIRK2-containing channels; P48051; activation (% efficacy), % for hits at 37.5 µM; HEK293 GIRK2/NPY4 cells, thallium flux fluorescence; 34,000 tested, under 10 active;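 active = primary screen hit, no activity in plain HEK293 cells, and in GIRK2-only cells above 5% efficacy rising with concentration; inactive = the rest, including fluorescent compounds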;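 note: efficacy is normalized control-subtracted fluorescence 15 s after thallium addition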
# An asterisk follows results filed as active; i = inactive; nt = no result given; + = active, no number. Many of the other results were omitted from the sample, so hits are more common in it than they were.
SMILES,GluA2 TARP mod,GIRK2 activator
O=C(COc1ccccc1F)N1CCN(CCn2ccnc2)CC1,nt,i
O=C(NCC1CCN(C(=O)Oc2ccccc2)CC1)NC(c1ccccc1)c1ccccc1,i,i
COc1ccc(/C=C2\Oc3cc(OC(=O)N(C)C)ccc3C2=O)cc1OC,+,nt
OCCC1CNCCN1Cc1ccccc1F (stereo not drawn),i,nt
CCS(=O)(=O)c1ccc(CC(=O)Nc2ccc(Cl)cc2C(=O)c2ccccc2)cc1,i,nt
CS(=O)(=O)c1ccc(CC(=O)Nc2ccc(Cl)cc2C(=O)c2ccccc2Cl)cc1,+,nt
